Results as given in the supplement of paper PMC11001985.
A number with no mark means an inactive call.

target: ACLY (lysine site: K991) (UniProt P53396); assay: lysine labeling ratio R10:1 (500 µM / 50 µM probe), SILAC-ABPP in living cells; higher = lower intrinsic lysine reactivity toward the probe, active = 2 or less; settings: HeLa; probe concentrations 500 vs 50 µM
Protocol: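 Living HeLa cells (SILAC light/heavy) in PBS at room temperature were labeled with 50 µM versus 500 µM of the lysine-reactive, reductant-cleavable probe OPA-S-S-alkyne (SILAC labeling time not stated). Probe-modified peptides were CuAAC-biotinylated, captured on neutravidin and eluted with DTT/IAA, then quantified by LC-MS/MS. R = median peptide ratio per lysine (500/50 µM), combined over 3 forward and 3 reverse SILAC replicates. Ratios are capped at 20; R < 2 = hyper-reactive.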

Sequence of ACLY (lysine site: K991) (P53396 whole entry): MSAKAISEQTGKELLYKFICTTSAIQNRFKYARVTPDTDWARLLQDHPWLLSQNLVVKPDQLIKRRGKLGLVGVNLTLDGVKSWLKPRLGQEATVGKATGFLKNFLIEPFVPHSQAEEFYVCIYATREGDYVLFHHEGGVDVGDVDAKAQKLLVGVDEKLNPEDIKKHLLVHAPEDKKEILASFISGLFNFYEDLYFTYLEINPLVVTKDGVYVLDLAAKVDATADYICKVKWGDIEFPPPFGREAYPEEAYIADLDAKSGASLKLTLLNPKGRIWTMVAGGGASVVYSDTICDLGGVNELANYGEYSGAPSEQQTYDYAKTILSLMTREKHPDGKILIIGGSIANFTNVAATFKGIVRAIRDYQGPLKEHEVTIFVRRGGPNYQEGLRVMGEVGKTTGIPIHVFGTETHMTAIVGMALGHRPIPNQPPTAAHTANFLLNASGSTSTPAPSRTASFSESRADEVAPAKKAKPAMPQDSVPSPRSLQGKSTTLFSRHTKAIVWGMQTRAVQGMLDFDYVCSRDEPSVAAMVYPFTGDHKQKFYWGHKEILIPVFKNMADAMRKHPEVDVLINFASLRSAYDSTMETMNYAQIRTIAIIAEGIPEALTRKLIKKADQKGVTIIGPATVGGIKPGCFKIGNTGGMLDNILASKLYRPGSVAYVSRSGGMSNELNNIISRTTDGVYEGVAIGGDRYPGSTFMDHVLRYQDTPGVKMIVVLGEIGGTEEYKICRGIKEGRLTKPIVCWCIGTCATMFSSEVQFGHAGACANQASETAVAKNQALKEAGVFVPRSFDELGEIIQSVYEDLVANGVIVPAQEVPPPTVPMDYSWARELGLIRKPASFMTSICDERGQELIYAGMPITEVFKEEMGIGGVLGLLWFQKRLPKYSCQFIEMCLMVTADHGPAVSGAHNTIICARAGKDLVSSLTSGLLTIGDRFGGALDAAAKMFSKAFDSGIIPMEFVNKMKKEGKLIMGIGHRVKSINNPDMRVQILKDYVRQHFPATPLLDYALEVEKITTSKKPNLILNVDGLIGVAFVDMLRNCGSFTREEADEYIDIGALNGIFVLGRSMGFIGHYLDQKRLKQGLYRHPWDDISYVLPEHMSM

Row | Compound | lysine labeling ratio R10:1
1 | C#CCNC(=O)CCSSCCC(=O)NCCc1ccc(C=O)c(C=O)c1 | 2.27
